The record followed here is PubChem BioAssay AID651965 (National Center for Advancing Translational Sciences (NCATS), 2013).

Among all 340,000 compounds or so, about 6,400 (1.9%) were called active. Another 4% or so got no clear call; they are omitted. Calls come from the whole dose curve; as a rule, active = well fitted falling curve with a large enough effect; inconclusive = small, poorly fitted or top-dose-only effect; inactive = no such curve, though single readings can be large or run the other way. The sample as a whole holds a higher share of actives than the screen did.

Chain of ATP-dependent Clp protease proteolytic subunit (Bacillus subtilis (strain 168)) (P80244 whole entry, looked up): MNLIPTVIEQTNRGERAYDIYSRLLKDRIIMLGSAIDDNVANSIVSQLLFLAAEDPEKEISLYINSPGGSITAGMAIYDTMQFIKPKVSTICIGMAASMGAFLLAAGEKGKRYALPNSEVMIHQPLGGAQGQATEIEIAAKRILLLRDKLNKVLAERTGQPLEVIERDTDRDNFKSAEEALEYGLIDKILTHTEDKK

This assay deals with ATP-dependent Clp protease proteolytic subunit (Bacillus subtilis (strain 168)) (UniProt P80244). Put plainly: qHTS Assay for Activators of ClpP. Note: the source files actives as falling curves though it sought activators and does not explain the sign; nearly all actives have a fitted effect of over 65% in size. As to conditions: purified B. subtilis ClpP, FRET peptide cleavage, 20 min; series mostly up to 57.5 µM; activity change, negative = active: at the top concentration. From the text:
The Clp protease proteolytic subunit (ClpP) is the core unit of the Clp complex belonging to the peptidase family S14 that hydrolyzes protein into small peptides in the presence of ATP and magnesium. It is ubiquitously expressed and is the major protease in bacteria. […] Unlike common antibiotics that simply interfere with the essential enzyme activity, ADEP binding activates the ClpP core in the absence of the regulatory Clp-ATPases leading to uncontrolled proteolysis and eventually cell death. Activators binding to the docking site on ClpP can also block formation of the ClpXP and ClpA/C-P holoenzyme complexes interfering with the normal biological functions of ClpP and thus have the potential to become new anti-microbials.
To identify activators of ClpP, a FRET based quenching reversal assay was developed using a purified B. subtilis ClpP and a decapeptide substrate (FRET-FV). The FRET-FV is tagged with a fluorescent molecule amino benzoic acid (donor) at the N-terminus and a nitrotyrosine quencher (acceptor) at the C-terminus. FRET-FV cleaves upon activation of ClpP with ADEP treatement and reverses the quenching effect of the nitrotyrosine causing an increase in fluorescence emission signal at 430nm. This assay was used to screen the Molecular Libraries Small Molecule Repository (MLSMR).
NIH Molecular Libraries Probe Production Centers Network [MLPCN]
NIH Chemical Genomics Center [NCGC]
Assay Submitter (PI): Michael Maurizi, National Cancer Institute
Two and a half microL/well of purified enzyme solution (final concentrations 10 microg/mL B. subtilis ClpP in 100 mM Tris/HCl pH8, 100 mM KCl, 0.05% low protease BSA, 2.5% glycerol, 0.01% Tween-20 buffer) was dispensed into 1536-well assay plates (Greiner, black solid, medium-binding plates) with Aurora Discovery BioRAPTR Flying Reagent Dispenser (FRD, Beckton-Dickenson). Compound solution (23 nL) was transferred to the assay plate using Kalypsys pin tool equipped with a 1536-pin tool. […] FRET signals at time 0 and after 20 min room temperature incubation were obtained using the PerkinElmer Envision plate reader with 320nm excitation and 430nm emission filters. Delta FRET value (Time 20 - Time 0) was calculated and normalized to the delta FRET value of positive control ADEP (5.8 microM final concentration) and negative control DMSO and no enzyme wells.
In the case of `COCCn1c(SCC(=O)Nc2ccc(F)cc2F)nc2c(c1=O)SCC2`, the “activity change, negative = active” value is 1.65% (inactive).
In the case of `Cc1ccc(C2C=C(c3ccc(Cl)cc3)Nc3nc(NC(=O)CCC(=O)O)nn32)cc1` (stereo unspecified), the Potency was 6.31 µM (active).
For `CCOC(=O)NN1C(=O)c2ccccc2NC1c1ccccc1O` (stereo unspecified), the Potency is 25.1 µM (active).
Consider `CCCCCCCNc1ccc(/C=C/c2ccnc3ccccc23)cc1`, for which the “activity change, negative = active” value was -0.676% (inactive).
On the same count and under the same terms, then `OC[C@@H]1CN(Cc2ccncc2)C[C@H](n2cnc3c(N4CCN(c5ccccc5)CC4)ncnc32)O1`, with -3.11% (inactive).
With `Cc1c(C(=O)NCc2ccc(C#N)cc2)sc(=O)n1Cc1ccc(C(=O)N(C)C)cc1`, the “activity change, negative = active” value is 1.14% (inactive).
The same measure, in the same setting: next, `Cc1cc(OCC(=O)NCC(O)c2ccccc2)c2c(C)c(C)c(=O)oc2c1` (stereo unspecified): 3.71% (inactive); `CCOC(=O)c1cc2cc(OC)ccc2n1C1CCN(C)CC1`: 4.63% (inactive).
Same read-out and setting: next, `COc1cc(CNc2ncnc3c2ncn3[C@H]2CN(Cc3cccs3)C[C@@H](CO)O2)cc(OC)c1OC`: -1.33% (inactive).
On to `CCOC(=O)c1c(NC(=O)COc2cc(C)ccc2C(C)C)sc(C)c1C`, for which the “activity change, negative = active” value is -8.6% (inactive).
Still for that read-out and setting: next, `CC(=O)Nc1cccc(-c2ccnc3c2CC(C)(C(=O)NCc2ccccc2)O3)c1` (stereo unspecified): -13.9% (inactive); `COc1cccc(NC(=S)NCc2ccccn2)c1`: 1.22% (inactive).
Still for that read-out and setting: next, `Cc1cccc(C)c1NC(=O)C(c1cccc2ccccc12)n1c(=O)c(-c2ccco2)nc2ccccc21` (stereo unspecified): 4.49% (inactive).
For the molecule `O=C1C(Sc2cccc(F)c2)=C[C@@]2(O)CC[C@@H](O)[C@]1(Sc1cccc(F)c1)[C@H]2O`, the “activity change, negative = active” value was 1.81% (inactive).
On to `CCc1cc(C(=O)N(CC)CC(=O)Nc2c(F)cccc2F)sc1C`, for which the “activity change, negative = active” value is -1.44% (inactive).
Still for that read-out and setting: next, `CN(Cc1ccccc1)c1ccc(/C=C/c2ccnc3ccccc23)cc1`: -2.14% (inactive); `O=C1NC(Cc2ccccc2)c2nc3ccc(Br)cc3c(=O)n2-c2cc3ccccc3cc21` (stereo unspecified): -10.4% (inactive).
On to `Cc1nnc(SCC(=O)N2c3ccccc3C(C)(c3ccc(Cl)cc3)CC2(C)C)s1` (stereo unspecified), for which the Potency was 31.6 µM (active).
With `c1ccc(-c2[nH]ncc2-c2nc3ccccc3[nH]2)cc1`, the Potency is 25.1 µM (active).
Consider `CN[C@H]1C[C@H]2c3cc(Oc4ccccc4C)ccc3CCN2C(=O)[C@H]1[C@H](C)O`, for which the “activity change, negative = active” value was -4.92% (inactive).
Still for that read-out and setting: then `COc1cccc(CN2CCC(C(=O)NC(c3ccc4c(c3)OCO4)c3ccccn3)CC2)c1` (stereo unspecified), with -0.188% (inactive); and `CS(=O)(=O)/C(C#N)=C/c1cccn1S(=O)(=O)c1ccc([N+](=O)[O-])cc1`, with -2.66% (inactive); and `CCC(=O)N(Cc1cc2ccccc2[nH]c1=O)c1ccc(OC)cc1`, with -1.09% (inactive).
Consider `Cc1cccc(NC(=S)Nc2ccc3cn[nH]c3c2)c1`, for which the Potency was 22.4 µM (active).
Consider `Cc1nn(-c2nc(-c3ccccc3)cc(C(F)(F)F)n2)c(C)c1Cl`, for which the “activity change, negative = active” value was -2.43% (inactive).
The same measure, in the same setting: next, `COc1ccc(CC(=O)Nc2c(C(N)=O)oc3ccccc23)cc1`: -4.43% (inactive).
`Cc1cc2[nH]ncc2cc1NC(=S)NC(=O)c1ccccc1`: the “activity change, negative = active” value is 8.42% (inactive).
Same read-out and setting: then `COc1cc2[nH]c(=O)n(Cc3ccc(C(=O)NC4CCN(Cc5ccccc5)CC4)cc3)c(=O)c2cc1OC`, with -18.1% (inactive); and `CCOC(=O)CSc1nnc(CNC(=O)c2ccco2)n1-c1ccc(F)cc1`, with -4.96% (inactive).
Regarding `CC1(C(=O)NCc2ccc3c(c2)OCO3)CCN1C(=O)Cc1cccs1` (stereo unspecified), the “activity change, negative = active” value is -0.503% (inactive).
Turning to `COC(=O)[C@@]12C[C@@H](CC(=O)N3CCC(c4ccccc4)CC3)C(=O)N(Cc3ccccc3)C1=CCC(C)(C)C2`, the “activity change, negative = active” value was 1.79% (inactive).
On the same count and under the same terms, then `CC[C@@H]1CC2=C(C(=O)OC(C)(C)O2)[C@@H](CC)O1`, with -1.94% (inactive); and `Cc1cc(=O)oc2cc(NC(=O)C3CC(=O)N(Cc4ccccc4)C3)ccc12` (stereo unspecified), with 39.1% (inactive).
As to `Cc1cc(C)cc(C(=O)NCCN2CCOCC2)c1`, the “activity change, negative = active” value is 0.816% (inactive).
Still for that read-out and setting: next, `CCCCc1ccc(S(=O)(=O)NC(=O)C2(C)CCN2C(=O)c2ccccc2)cc1` (stereo unspecified): -2.77% (inactive); `CCOCCCNc1c(CC)c(C)c(C#N)c2nc3ccccc3n12`: -12.5% (inactive); `Cc1ccc(-c2nc(SCc3ccc(Br)cc3)n3[nH]c(=O)cc3n2)cc1`: 1.05% (inactive).
For the molecule `CCOc1ccc(NC(=O)N(CCC(C)C)C(C)c2ccco2)cc1` (stereo unspecified), the Potency was 28.2 µM (active).
On to `CCOC(=O)c1cc(C)nc(S(C)(=O)=O)c1C#N`, for which the “activity change, negative = active” value was -4.23% (inactive).
As to `CCOc1ccc(CCN2C(=O)C(=O)N([C@@H](CC(C)C)CN3CCC[C@H]3CN3C(=O)C(=O)NC[C@@H]3Cc3ccccc3)C[C@@H]2CC(C)C)cc1`, the “activity change, negative = active” value was -0.248% (inactive).
For `Cc1ccnc(N2CCC(C(=O)NC3CCCCCC3)CC2)n1`, the Potency is 25.1 µM (active).
Turning to `CCN(C(=O)COc1cccnc1[N+](=O)[O-])C1CCS(=O)(=O)C1` (stereo unspecified), the Potency was 28.2 µM (active).
Take `COc1ccccc1/C=C/C1=NC(=C\N(C)C)/C(=O)O1`: the Potency was 25.1 µM (active).
Turning to `CC(C)C1C(=O)N(Cc2cn(CCC3OCCO3)nn2)CCS(=O)(=O)N1Cc1ccc(-c2ccccc2C(F)(F)F)cc1` (stereo unspecified), the “activity change, negative = active” value is 1.59% (inactive).
Still for that read-out and setting: then `O=C(NCc1cccnc1)c1ccc2nc([C@@H]3O[C@H](CO)[C@H](O)[C@H](O)[C@H]3O)[nH]c2c1`, with -4.1% (inactive); and `CCCc1ccc(C(O)c2ncc(-c3cccc(OC)c3)[nH]2)cc1` (stereo unspecified), with -0.496% (inactive); and `Cc1cccc(C(=O)NC(=S)N2CCN(c3ccc([N+](=O)[O-])cc3)CC2)c1`, with 0.049% (inactive).
In the case of `CSc1ccccc1-c1nnc(-c2ccc(Cl)cc2)o1`, the Potency was 31.6 µM (active).
`CC1(C(=O)NCc2ccco2)Cc2c(-c3ccc4c(c3)OCO4)ccnc2O1` (stereo unspecified): the “activity change, negative = active” value was 4.97% (inactive).
Same read-out and setting: next, `CCOC(=O)[C@]12CCC=C1N(Cc1ccco1)C(=O)[C@H](CC(=O)N1CCSCC1)C2`: -3.38% (inactive).
As for `CCc1ccc(-c2cc(C(=O)NCc3ccco3)c3ccccc3n2)s1`, the Potency was 28.2 µM (active).
